Experimental data from PubChem BioAssay (NCI).
Compounds without any hit were thinned out: in the full panel of roughly 83,000, 20% have a hit.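 Single-concentration screen, 48 h exposure, 96-well plates. Endpoint: percent growth. Below 10 = active.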 Calls of active or inactive are those of the source.

The compounds below were run on HL-60(TB) leukemia (assay: NCI-60 one-dose screen, 48 h (100 = growth as untreated, 0 = no growth, -100 = all killed)). Conditions: 10 µM unless noted.
`C=C(C)[C@@H]1CC[C@]2(C(N)=O)CC[C@]3(C)[C@H](CC[C@@H]4[C@@]5(C)CC[C@H](OCCC#N)C(C)(C)[C@@H]5CC[C@]43C)[C@@H]12` was tested, and the growth was 99.9% (inactive). For `CC(CO)(CO)C(=O)O`, the growth was 108% (inactive). With `Nc1nc2ncc(CNc3ccc(C(=O)N[C@@H](CCc4nn[nH]n4)C(=O)O)cc3)nc2c(=O)[nH]1` the growth was 109% (inactive). With `O=[N+]([O-])c1ccc2c(c1)S(=O)c1cc([N+](=O)[O-])ccc1N2` the growth was 109% (inactive). For `CC(Oc1ccc(C(=O)O)cc1C(F)(F)F)c1ccc(Oc2ccccc2)cn1` (stereo unspecified), the growth was 101% (inactive). For `Cn1cc(-c2nonc2-c2c[nH]c3ccc(F)cc23)c2cccnc21`, the growth was 91.7% (inactive). For `O=C1C=CC(=O)N1C1c2ccccc2-c2ccccc21`, the growth was 77.7% (inactive). For `C=C(C)[C@@H]1CC[C@]2(CN)CC[C@]3(C)[C@H](CC[C@@H]4[C@@]5(C)CCC(=O)NC(C)(C)[C@@H]5CC[C@]43C)[C@@H]12`, the growth was -50.5% (active). `CN(C)CCOc1ccc2c(c1)C(=O)/C(=C\c1ncc([N+](=O)[O-])n1C)C2` was tested, and the growth was -51.8% (active). `CCCc1n(Cc2ccc3ccccc3c2)cc[n+]1Cc1ccc2ccccc2c1` was tested, and the growth was -53.1% (active). In the case of `Nc1nc(-c2ccccn2)cc(-c2cc(-c3ccccn3)nc(N)n2)n1`, the growth was 105% (inactive). In the case of `O=C(Nc1ccc(I)cc1)c1cc([N+](=O)[O-])ccc1O`, the growth was 20.6% (inactive). With `O=C1C=CC(=Nc2cc(Br)c(O)c(Br)c2)C=C1` the growth was 29.9% (inactive). In the case of `CC1=CC(=O)C(C(C)C)=CC1=Nc1cc(Br)c(O)c(Br)c1`, the growth was -9.85% (active). With `CCN(CC)CC(=O)Nc1ccc2ncnc(Nc3ccc(Oc4cccc(F)c4)c(Cl)c3)c2c1` the growth was 16.2% (inactive). With `O=c1nc2sc3nc4ccccc4cc3cc-2s1` the growth was 99% (inactive). `COc1ccc2[nH]cc(-c3nc(-c4c[nH]c5ncccc45)cs3)c2c1` was tested, and the growth was 13.9% (inactive). In the case of `O=C1/C(=C/c2ccccn2)CCc2ccccc21`, the growth was 56.6% (inactive). `COc1ccc(CN2C(=O)OC(C)(COC(C)=O)C2=O)cc1` (stereo unspecified) was tested, and the growth was 101% (inactive). In the case of `NNc1ncnc2nc[nH]c12`, the growth was 35.3% (inactive). `C=CCCCCCCCCC(=O)OC(C)C` was tested, and the growth was 117% (inactive). In the case of `COc1ccc(-c2cnnn2-c2cc(OC)c3c(c2)OCO3)cc1`, the growth was -32% (active). `C=C1C(=O)O[C@H]2[C@H]1CC/C(Cn1cc(CNCCc3c[nH]c4ccc(Cl)cc34)nn1)=C\CC[C@@]1(C)O[C@@H]21` was tested, and the growth was -55.2% (active). `CCCCCCCCCCCCNC(=O)N[C@H](C(=O)N[C@H]1/C=C/CCNC(=O)/C=C/[C@H](C)NC1=O)C(C)C` was tested, and the growth was -25.2% (active). In the case of `CCOC(=O)c1cnc2ccc(Cl)cc2c1NCCCN(C)C`, the growth was -18.6% (active). With `Cc1cc(Nc2c3ccccc3nc3ccccc23)ccc1NS(C)(=O)=O` the growth was 32.2% (inactive).
